According to PubChem BioAssay AID1159580 (chemical genetic matrix, 2015):
Values joined by “and” are separate entries in the source; they are usually repeats but may differ in a detail not shown here. Equal values may be shown once. Screen size: about 5,500 compounds; about 2,000 (36%) were called active. Another 18% or so got no clear call; they are omitted. No stated cut-off is given here; in the data, active means normalized growth mostly below about 0.91 (no sharp cut-off); inconclusive means no clear call, values can overlap the other calls; inactive means mostly above about 0.92. Some of the results follow.

Assay: chemical genetic growth profiling, strain panel (AID 1159580);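 further: tested at 20 µM; growth read once vehicle control cultures reached saturation at 30 °C; 1 = growth at the plate median or of vehicle wells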
Details: S. cerevisiae deletion strains, growth OD

Measured: normalized growth

O=c1c(O)c(-c2ccccc2)oc2cc(O)ccc12
0.434 (active) and 1.07 (inactive): locus YHR030C, strain SLT2, stronger effect = lower value
active: locus YAL021C, strain ccr4, stronger effect = lower value 0.572 | locus YAL026C, strain drs2, stronger effect = lower value 0.486 | locus YAL030W, strain snc1, stronger effect = lower value 0.66 | locus YBL061C, strain skt5, stronger effect = lower value 0.685 | locus YBR009C, strain hhf1, stronger effect = lower value 0.597 | locus YBR023C, strain chs3, stronger effect = lower value 0.518 | locus YBR171W, strain sec66, stronger effect = lower value 0.825 | locus YBR229C, strain ROT2, stronger effect = lower value 0.873 | locus YBR231C, strain swc5, stronger effect = lower value 0.572 | locus YBR279W, strain paf1, stronger effect = lower value 0.641 | locus YCL011C, strain gbp2, stronger effect = lower value 0.583 | locus YCL016C, strain dcc1, stronger effect = lower value 0.711 | locus YCL029C, strain bik1, stronger effect = lower value 0.779 | locus YCL061C, strain MRC1, stronger effect = lower value 0.799 | locus YCL069W, strain vba3, stronger effect = lower value 0.864 | locus YDL035C, strain GPR1, stronger effect = lower value 0.432 | locus YDL040C, strain nat1, stronger effect = lower value 0.847 | locus YDL074C, strain BRE1, stronger effect = lower value 0.455 | locus YDL101C, strain DUN1, stronger effect = lower value 0.697 | locus YDL192W, strain arf1, stronger effect = lower value 0.664 | locus YDR001C, strain nth1, stronger effect = lower value 0.887 | locus YDR069C, strain doa4, stronger effect = lower value 0.413 | locus YDR101C, strain arx1, stronger effect = lower value 0.903 | locus YDR137W, strain rgp1, stronger effect = lower value 0.38 | locus YDR150W, strain NUM1, stronger effect = lower value 0.707 | locus YDR162C, strain NBP2, stronger effect = lower value 0.121 | locus YDR297W, strain sur2, stronger effect = lower value 0.77 | locus YDR318W, strain mcm21, stronger effect = lower value 0.708 | locus YDR334W, strain swr1, stronger effect = lower value 0.704 | locus YDR335W, strain msn5, stronger effect = lower value 0.757 | locus YDR388W, stronger effect = lower value 0.759 | locus YDR392W, strain spt3, stronger effect = lower value 0.369 | locus YDR502C, strain sam2, stronger effect = lower value 0.751 | locus YEL003W, strain gim4, stronger effect = lower value 0.754 | locus YEL037C, strain rad23, stronger effect = lower value 0.794 | locus YEL061C, strain CIN8, stronger effect = lower value 0.705 | locus YER015W, strain faa2, stronger effect = lower value 0.454 | locus YER016W, strain bim1, stronger effect = lower value 0.766 | locus YER111C, strain swi4, stronger effect = lower value 0.873 | locus YER155C, strain BEM2 (second series), stronger effect = lower value 0.81 | locus YER155C, strain BEM2, stronger effect = lower value 0.627 | locus YER167W, strain BCK2, stronger effect = lower value 0.676 | locus YFR010W, strain ubp6, stronger effect = lower value 0.62 | locus YGL086W, strain mad1, stronger effect = lower value 0.699 | locus YGL167C, strain pmr1, stronger effect = lower value 0.882 | locus YGL173C, strain kem1, stronger effect = lower value 0.382 | locus YGL240W, strain doc1, stronger effect = lower value 0.675 | locus YGL248W, strain PDE1, stronger effect = lower value 0.506 | locus YGL253W, strain hxk2, stronger effect = lower value 0.508 | locus YGR078C, strain PAC10, stronger effect = lower value 0.586 | locus YGR135W, strain pre9, stronger effect = lower value 0.675 | locus YGR252W, strain gcn5, stronger effect = lower value 0.701 | locus YHR013C, strain ard1, stronger effect = lower value 0.439 | locus YHR027C, strain rpn1, stronger effect = lower value 0.339 | locus YHR079C, strain IRE1 (second series), stronger effect = lower value 0.913 | locus YHR094C, strain hxt1, stronger effect = lower value 0.903 | locus YHR129C, strain ARP1, stronger effect = lower value 0.564 | locus YHR142W, strain chs7, stronger effect = lower value 0.474 | locus YHR200W, strain rpn10, stronger effect = lower value 0.825 | locus YIL066C, strain RNR3, stronger effect = lower value 0.663 | locus YIL073C, strain SPO22, stronger effect = lower value 0.326 | locus YIR030C, strain dcg1, stronger effect = lower value 0.858 | locus YJL092W, strain hpr5, stronger effect = lower value 0.79 | locus YJL095W, strain BCK1 (second series), stronger effect = lower value 0.337 | locus YJL115W, strain asf1, stronger effect = lower value 0.9 | locus YJL129C, strain trk1, stronger effect = lower value 0.809 | locus YJL134W, strain LCB3, stronger effect = lower value 0.844 | locus YJL154C, strain vps35, stronger effect = lower value 0.885 | locus YJL164C, strain tpk1, stronger effect = lower value 0.432 | locus YJL166W, strain qcr8, stronger effect = lower value 0.471 | locus YJL168C, strain set2, stronger effect = lower value 0.902 | locus YJL187C, strain SWE1 (second series), stronger effect = lower value 0.5 | locus YJL187C, strain SWE1, stronger effect = lower value 0.653 | locus YJR043C, strain POL32, stronger effect = lower value 0.387 | locus YJR075W, strain HOC1, stronger effect = lower value 0.571
inactive: locus YBR021W, strain FUR4, stronger effect = lower value 1.05 | locus YCR088W, strain abp1, stronger effect = lower value 0.937 | locus YDL005C, strain med2, stronger effect = lower value 0.941 | locus YDL185W, strain tfp1, stronger effect = lower value 0.928 | locus YDR159W, strain sac3, stronger effect = lower value 0.886 | locus YDR195W, strain ref2 1.07 | locus YEL061C, strain CIN8 (second series), stronger effect = lower value 0.915 | locus YER110C, stronger effect = lower value 0.92 | locus YGL078C, strain dbp3, stronger effect = lower value 0.948 | locus YGL227W, strain vid30, stronger effect = lower value 0.931 | locus YHR079C, strain IRE1, stronger effect = lower value 1.07 | locus YIL125W, strain kgd1, stronger effect = lower value 0.951 | locus YJR066W, strain TOR1, stronger effect = lower value 0.982
0.208 (active) and 1.01 (inactive): locus YJL095W, strain BCK1, stronger effect = lower value
